Results filed as inconclusive are left out. Where a call stands in place of a potency, no number is given. Activity calls are given as the source filed them. Calls come from the whole dose curve.
What follows are molecules tested against 5-hydroxytryptamine receptor 2A (Homo sapiens) (UniProt P28223) (assay: 5-hydroxytryptamine receptor 2A (HTR2A) small molecule agonists, cell-based qHTS assay (AID 1963587; note: nearly all actives have a fitted effect of over 30% in size)). Details: HTR2A-CHO cells, calcium flux fluorescence, agonist mode; series mostly up to 76.8 µM.
5-hydroxytryptamine receptor 2A (Homo sapiens), sequence (P28223 whole entry, looked up): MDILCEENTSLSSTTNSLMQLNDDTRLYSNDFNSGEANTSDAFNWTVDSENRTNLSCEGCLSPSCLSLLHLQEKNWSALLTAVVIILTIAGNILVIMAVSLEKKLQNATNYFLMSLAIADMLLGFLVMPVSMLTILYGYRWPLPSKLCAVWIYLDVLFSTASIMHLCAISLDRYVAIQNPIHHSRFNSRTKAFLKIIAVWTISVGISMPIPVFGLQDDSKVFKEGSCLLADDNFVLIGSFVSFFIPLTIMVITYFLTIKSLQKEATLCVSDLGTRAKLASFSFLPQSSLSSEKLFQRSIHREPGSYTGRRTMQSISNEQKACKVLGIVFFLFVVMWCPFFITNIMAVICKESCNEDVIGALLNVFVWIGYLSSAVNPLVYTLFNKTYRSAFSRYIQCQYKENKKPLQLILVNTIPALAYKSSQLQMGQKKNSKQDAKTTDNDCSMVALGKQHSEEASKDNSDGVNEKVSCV
Excerpt: National Center for Advancing Translational Sciences [NCATS]
Division of Preclinical Innovation [DPI]
U.S. Environmental Protection Agency [EPA]
National Institutes of Environmental Health Sciences [NIEHS]
National Toxicology Program [NTP]
U.S. Food and Drug Administration [FDA]
The HTR2A receptor is a subtype of the 5-HT2 receptor that belongs to the serotonin receptor family and is a G protein-coupled receptor (GPCR). The HTR2A-CHO cell line stably expressing human 5-hydroxytryptamine receptor 2A (HTR2A) can be used for screening agonists of interactions between 5-HT2 and its ligands. The HTR2A-CHO calcium flux assay is a homogeneous fluorescence-based assay for detecting the intracellular calcium level using FDSS kinetic plate reader system.
HTR2A-CHO cells were dispensed at 2000 cells/3uL/well in 1536-well black-clear bottom plates using a Multidrop Dispenser. After the assay plates were incubated at a 37 C/5% CO2 incubator for 18 h, 3 uL of Dye Loading Buffer was transferred to the assay plate by a Flying Reagent Dispenser. The assay plates were incubated at 37 C for 1h. For agonist mode, 23 nL of compounds dissolved in DMSO, positive controls or DMSO only was transferred to the assay plate by a pin tool. The fluorescence intensity in the plates was measured using FDSS 7000EX kinetic plate reader for 2 min at 1 sec intervals.
Potency is the fitted concentration of half-maximal effect.

| Compound | Potency | activation |
| --- | --- | --- |
| CCOC(=O)N1CCC(Nc2ccc(Cl)cc2N)CC1 | inactive | – |
| Clc1nc(C(Cl)(Cl)Cl)c(Cl)c(Cl)c1Cl | inactive | – |
| CO[Si](CCCS)(OC)OC | inactive | – |
| C/C=C(\C)C=O | inactive | – |
| CCCCCN(CCCCC)C(=O)C(CCC(=O)O)NC(=O)c1ccc(Cl)c(Cl)c1 (stereo not given) | inactive | – |
| CCCCCCCCCCCCN(CCO)CCO | 48.8 µM (active) | – |
| COc1cc2c(cc1N)oc1ccccc12 | inactive | – |
| CC(C)=CCC/C(C)=C/C=N/O | inactive | – |
| c1ccc(CCNc2nc(-c3ccccc3)cs2)cc1 | inactive | – |
| O=c1[nH]sc2cc(Cl)ccc12 | inactive | – |
| CC(C)C(=O)OCc1ccccc1 | inactive | – |
| CCOC(=O)[C@H](CCc1ccccc1)N[C@@H](C)C(=O)N1Cc2cc(OC)c(OC)cc2C[C@H]1C(=O)O | inactive | – |
| CCOc1ccccc1N | inactive | – |
| O=CC(=O)c1ccccc1 | inactive | – |
| CNS(=O)(=O)CCc1ccc2[nH]cc(C3CCN(C)CC3)c2c1 | inactive | – |
| CCC=CC#N | inactive | – |
| C[C@]12C=CC(=O)C=C1[C@@H](F)C[C@@H]1[C@@H]2[C@@H](O)C[C@@]2(C)[C@H]1CC[C@]2(O)C(=O)CO | inactive | – |
| O=C(OCCCCCCOC(=O)c1ccccc1)c1ccccc1 | inactive | – |
| CCNC(=O)C(C)OC(=O)Nc1ccccc1 (stereo not given) | inactive | – |
| Nc1nc(Cl)nc2c1ncn2[C@@H]1O[C@H](CO)[C@@H](O)[C@@H]1F | inactive | – |

| Compound | Potency | activation |
| --- | --- | --- |
| CC(C)(C)C(=O)NCCCC(=O)O | inactive | – |
| Cc1cc(S(=O)(=O)O)c(N)cc1Cl | inactive | – |
| OCCN(CCO)CCN(CCO)CCO | inactive | – |
| [O]=[Mo](=[O])=[O] | – | 4.75% [at 15.9 µM] (inactive) |
| CCCCCCCC[Si](OCC)(OCC)OCC | inactive | – |
| CC(C)(C)C(=O)Oc1ccc(S(=O)(=O)Nc2ccccc2C(=O)NCC(=O)O)cc1 | inactive | – |
| COc1ccc(OC)c(N=Nc2c(O)ccc3ccccc23)c1 | 4.36 µM (active) | – |
| Cc1c(C)c([N+](=O)[O-])c(C(C)(C)C)c([N+](=O)[O-])c1C | inactive | – |
| O=C(N[C@@H](Cc1ccccc1)[C@@H](O)C(=O)N1C[C@@H](O)[C@@H](O)C1)c1cc2cc(Cl)ccc2[nH]1 | inactive | – |
| CC(=O)Nc1ccc(S(N)(=O)=O)cc1 | inactive | – |
| CC1=CC(=O)CC(C)(C)C1(O)/C=C/C(C)=C\C(=O)O (stereo not given) | inactive | – |
| N=C1C=CC(=C(c2ccc(N)cc2)c2ccc(N)cc2)C=C1 | inactive | – |
| CN(C)CCN(C)CCN(C)C | inactive | – |
| CCCCCCCCSCc1cc(C)c(O)c(CSCCCCCCCC)c1 | inactive | – |
| C/C=C/C(=O)CC | – | -1.41% [at 15.9 µM] (inactive) |
| CN(C)CCCCl | inactive | – |
| O=C1CCCCO1 | inactive | – |
| COC(=O)CCCCCCCCC(=O)OC | inactive | – |
| OC(CCN1CCCC1)(c1ccccc1)C1CCCCC1 (stereo not given) | inactive | – |
| CC1=C(C)C(=O)C(C(CCCCCC(=O)O)c2ccccc2)=C(C)C1=O (stereo not given) | inactive | – |

Reference: PubChem BioAssay (Tox21)
